# According to PubChem BioAssay:
# Inconclusive results are not listed. Calls of active or inactive are those of the source. Unless noted, the rule behind the calls is not given here.
# Tests used:
# [1] = yeast TOR pathway RPL19A-GFP modulators, primary screen, cell-based, S. cerevisiae, multiplex flow cytometry (AID 1862; in the data active = percent of DMSO control GFP below about 86%;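 note: lower values mimic rapamycin by blocking the RPL19A rise seen in DMSO cells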); settings: S. cerevisiae RPL19A-GFP strain, flow cytometry fluorescence, 3 h; at 10 µM; stronger effect = lower value
# [2] = modulators of MEP2-GFP levels in yeast, primary screen, S. cerevisiae, multiplex flow cytometry (AID 1867;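 active = GFP response, as percent of the DMSO control, above the screen-wide mean plus 3 SD, about 139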;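 note: median GFP channel fluorescence of barcode-gated MEP2-GFP cells measured by flow cytometry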); settings: S. cerevisiae MEP2-GFP strain, 3 h, at 10 µM, stronger effect = higher value
# [3] = modulators of CIT2-GFP expression in yeast, primary screen, S. cerevisiae, GFP fusion, multiplex flow cytometry (AID 1870;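 active = percent response above a set limit, the screen-wide mean plus 3 SD, cut at about 130% in these data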;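 note: barcoded CIT2-GFP strain pooled with four other GFP strains with rapamycin as positive control; median GFP fluorescence per well over plate mean of DMSO wells so 100% = DMSO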); settings: 3 h, at 10 µM, stronger effect = higher value
# [4] = modulators of LAP4-GFP expression in yeast, primary screen, S. cerevisiae, multiplex flow cytometry (AID 1873;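 active = GFP signal, as percent of the solvent control, above the screen mean plus 3 SD, about 149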); settings: 3 h, at 10 µM, stronger effect = higher value
# [5] = modulators of AGP1-GFP expression in yeast TOR pathway, primary screen, cell-based, multiplex flow cytometry, S. cerevisiae (AID 1887;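 active = GFP signal above the screen-wide mean plus 3 SD, that is over about 124.5% of the solvent control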;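 note: AGP1-GFP fusion strain of S. cerevisiae within a five-strain barcoded multiplex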); settings: 3 h, at 10 µM, stronger effect = higher value
# [6] = inhibitors of CD8+ T cell-vesicle binding, pilot screen, LFA-1/ICAM-1 modulator project, MLPCN validation set, flow cytometry (AID 2523;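 active = response below a set limit, under 55% cells CD8-positive and vesicle-bound, and CD8 cells' 90th-percentile brightness under 279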;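 for vesicle binding response: mean PE anti-B7-1 fluorescence of CD8+ cells relative to row control; 100% = QL9-loaded vesicles with DMSO vehicle in the same plate row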); settings: 2C mouse CD8+ T cells, at 7 µM, stronger effect = lower value; double positive events: measured here: CD8+/vesicle+ event percentage
# [7] = target: Integrin beta-1 (Homo sapiens) + Integrin alpha-4 (Homo sapiens) (UniProt P13612+P05556); assay: inhibition of HUTS-21 binding to VLA-4, pilot screen, VLA-4 allosteric modulator project, U937 cells, HUTS-21 mAb, flow cytometry, validation set (AID 2674;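 active = inhibition above 50%, about 3 SD of the validation set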;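 note: antibody binding induced by the VLA-4 ligand LDV present at three times its Kd; 0% = LDV ligand with antibody and no compound and 100% = antibody without LDV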); settings: HUTS-21 LIBS mAb binding, at 6.7 µM, stronger effect = higher value
# [8] = superoxide lowering in aged yeast cells, pilot screen, validation compound set (AID 2706;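 active = superoxide response below 65% of plate, a cut near 3 SD across the whole screen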;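 note: yeast exposed to compound for one week at 30 degrees C before staining; 100% = mean of all compound wells on the same plate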); settings: S. cerevisiae aging, superoxide DHE fluorescence; at 10 µM; stronger effect = lower value
# [9] = target: Beta-adrenergic receptor kinase 1 (Homo sapiens) (UniProt P25098); assay: GRK2 binders displacing RNA aptamer, biochemical, validation, human GRK2, bead flow cytometry (AID 488806;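 active = aptamer binding inhibition above 30%, about 3 SD of noise from non-fluorescent compounds; inactive = inhibition at or below 30%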); settings: bead-bound GRK2, FAM-aptamer displacement, at 10 µM, stronger effect = higher value
# [10] = target: Beta-2 adrenergic receptor (Homo sapiens) (UniProt P07550); assay: beta2AR agonists driving receptor internalization, pilot screen, cell-based, FAP fluorogen, flow cytometry, validation set (AID 504459;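 active = percent response above 42, roughly 3 SD of non-fluorescent test compounds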;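 note: agonist-driven loss of surface beta2AR via internalization measured by FAP dye flow cytometry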); settings: Am2.2-beta2AR cells, FAP surface receptor flow cytometry; at 10 µM; stronger effect = higher value
# [11] = target: AP-2 complex subunit beta (Homo sapiens) (UniProt P63010); assay: inhibitors of arrestin peptide binding to AP2, pilot screen, biochemical, validation set, GST-AP2 beads, flow cytometry (AID 504541;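 active = inhibition above 54%, about 3 SD of non-fluorescent compounds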;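 note: AP2 carries R879A mutation and is captured from E. coli lysate; bead-bound FITC arrestin peptide fluorescence measuring arrestin peptide binding to AP2; 0% = DMSO wells and 100% = excess unlabeled arrestin peptide control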); settings: FITC arrestin peptide, at 10 µM, stronger effect = higher value
# [12] = yeast V-ATPase proton transport modulators, S. cerevisiae, pHLuorin, HTS validation (AID 504600; in the data active = response above about 15%;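 note: plate controls were DMSO for no effect and reference compound for full effect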); settings: S. cerevisiae pHLuorin cytosolic pH, at 10 µM, stronger effect = higher value
# [13] = system: anti-desmoglein-3 scFv antibody binding to human DSG3; assay: inhibitors of anti-DSG3 scFv binding to DSG3, pilot screen, biochemical, validation compound set, bead-based, flow cytometry (AID 588368;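 active = binding below the plate cutoff, the plate median minus 3 SD, with a reading above zero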;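 note: signal is the median channel fluorescence of bead-bound GFP antibody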); settings: Protein G beads, DSG3-Fc, scFv-GFP binding, at 10 µM, stronger effect = lower value
# [14] = system: Botulinum neurotoxin type F light chain protease (Clostridium botulinum); assay: Botulinum neurotoxin type F light chain protease inhibition, multiplex microsphere flow cytometry, validation set (AID 588459); settings: multiplex microsphere protease substrate cleavage assay, at 10 µM, stronger effect = higher value
# [15] = target: Botulinum neurotoxin type A (Clostridium botulinum) (UniProt P0DPI0); assay: BoNT/A light chain protease inhibitors, biochemical, multiplex microsphere flow cytometry, validation set (AID 588460); settings: at 10 µM, stronger effect = higher value
# [16] = target: Lethal factor (Bacillus anthracis) (UniProt P15917); assay: Lethal factor protease inhibitors, Bacillus anthracis, multiplex microsphere cleavage assay, validation set (AID 588461); settings: flow cytometry, at 10 µM, stronger effect = higher value
# [17] = inhibitors of fungal efflux pumps CDR1, CDR2, MDR1, pilot screen, validation compound set, multiplex, phenotypic (AID 588506;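 active = efflux inhibition above 0.42, the validation set average plus 4 SD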;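 note: Nile Red retained in cells so higher fluorescence means more efflux inhibition; 0 = negative control wells and 1 = enniatin B 25 µM full block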); settings: S. cerevisiae pump-expressing triplex, Nile Red efflux flow cytometry; at 10 µM; stronger effect = higher value
# [18] = target: ATP-binding cassette sub-family B member 6 (Homo sapiens) (UniProt Q9NP58); assay: ABCB6 transporter inhibitors, pilot screen, K562-ABCB6 cells, flow cytometry, validation set (AID 588550;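 active = inhibition above the screen-wide mean plus 3 SD, about 51%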;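 note: 0% = DMSO wells and 100% = benzethonium chloride 70 µM positive control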); settings: K562-ABCB6 porphyrin accumulation, 1 h, at 10 µM, stronger effect = higher value
# [19] = promoters of myeloid differentiation in arrested cells, primary screen, cell-based, GFP/MAC1 double positive, flow cytometry, validation set (AID 588685;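 active = differentiation response of at least 50%, scaled between solvent and reference control, from cells with both markers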;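 note: compound exposure lasts four days before antibody staining and flow analysis; 0% = DMSO wells and 100% = 5 µM fulvestrant positive control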); settings: ER-HoxA9 marrow cells, stronger effect = higher value
# Chain of Lethal factor (Bacillus anthracis) (P15917 whole entry, looked up): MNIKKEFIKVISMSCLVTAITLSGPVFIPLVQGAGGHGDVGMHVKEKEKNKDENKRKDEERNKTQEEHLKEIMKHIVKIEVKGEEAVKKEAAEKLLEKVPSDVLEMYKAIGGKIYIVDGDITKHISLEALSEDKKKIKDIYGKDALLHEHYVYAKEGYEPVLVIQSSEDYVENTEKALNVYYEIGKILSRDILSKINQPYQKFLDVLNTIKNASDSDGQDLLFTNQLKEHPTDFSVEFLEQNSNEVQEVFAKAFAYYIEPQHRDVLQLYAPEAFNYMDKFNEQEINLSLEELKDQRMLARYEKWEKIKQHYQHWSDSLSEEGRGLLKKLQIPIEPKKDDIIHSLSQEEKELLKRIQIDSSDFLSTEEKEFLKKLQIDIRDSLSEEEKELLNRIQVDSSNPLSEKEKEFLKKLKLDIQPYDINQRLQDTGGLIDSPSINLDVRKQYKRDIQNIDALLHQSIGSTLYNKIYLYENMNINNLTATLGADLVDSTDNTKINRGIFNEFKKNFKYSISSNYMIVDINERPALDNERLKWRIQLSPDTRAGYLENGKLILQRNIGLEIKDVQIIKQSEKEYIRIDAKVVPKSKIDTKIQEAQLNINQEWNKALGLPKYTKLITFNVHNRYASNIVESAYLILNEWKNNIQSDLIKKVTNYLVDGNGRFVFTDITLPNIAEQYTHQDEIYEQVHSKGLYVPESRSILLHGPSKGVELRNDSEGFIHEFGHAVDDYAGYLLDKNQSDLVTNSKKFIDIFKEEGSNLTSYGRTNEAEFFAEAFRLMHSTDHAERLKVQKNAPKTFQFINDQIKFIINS
# Chain of AP-2 complex subunit beta (Homo sapiens) (P63010 whole entry, looked up, one chain of several): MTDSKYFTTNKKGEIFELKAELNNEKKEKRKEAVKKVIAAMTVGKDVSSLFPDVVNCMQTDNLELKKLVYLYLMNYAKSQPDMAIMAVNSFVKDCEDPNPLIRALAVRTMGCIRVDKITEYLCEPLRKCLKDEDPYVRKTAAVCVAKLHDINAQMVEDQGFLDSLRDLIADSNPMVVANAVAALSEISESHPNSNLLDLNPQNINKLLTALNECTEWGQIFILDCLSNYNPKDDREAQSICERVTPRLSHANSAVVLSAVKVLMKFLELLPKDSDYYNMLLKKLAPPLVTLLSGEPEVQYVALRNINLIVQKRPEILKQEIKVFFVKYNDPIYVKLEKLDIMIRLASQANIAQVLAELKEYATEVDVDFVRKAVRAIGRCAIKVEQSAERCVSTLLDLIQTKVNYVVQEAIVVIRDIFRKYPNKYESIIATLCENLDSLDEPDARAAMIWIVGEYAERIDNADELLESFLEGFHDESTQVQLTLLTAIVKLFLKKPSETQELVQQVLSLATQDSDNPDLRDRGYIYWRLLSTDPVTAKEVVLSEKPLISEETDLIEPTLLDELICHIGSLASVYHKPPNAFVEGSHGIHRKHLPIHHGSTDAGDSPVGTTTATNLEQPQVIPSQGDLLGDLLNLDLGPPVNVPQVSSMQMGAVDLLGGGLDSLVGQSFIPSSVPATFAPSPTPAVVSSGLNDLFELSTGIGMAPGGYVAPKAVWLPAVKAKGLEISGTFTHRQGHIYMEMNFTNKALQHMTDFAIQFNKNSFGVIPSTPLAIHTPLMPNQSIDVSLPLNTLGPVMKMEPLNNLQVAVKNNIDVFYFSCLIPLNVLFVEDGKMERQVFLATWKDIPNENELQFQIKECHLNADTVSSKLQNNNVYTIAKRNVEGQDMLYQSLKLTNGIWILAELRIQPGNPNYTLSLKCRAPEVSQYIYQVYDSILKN
# Chain of Botulinum neurotoxin type A (Clostridium botulinum) (P0DPI0 whole entry, looked up): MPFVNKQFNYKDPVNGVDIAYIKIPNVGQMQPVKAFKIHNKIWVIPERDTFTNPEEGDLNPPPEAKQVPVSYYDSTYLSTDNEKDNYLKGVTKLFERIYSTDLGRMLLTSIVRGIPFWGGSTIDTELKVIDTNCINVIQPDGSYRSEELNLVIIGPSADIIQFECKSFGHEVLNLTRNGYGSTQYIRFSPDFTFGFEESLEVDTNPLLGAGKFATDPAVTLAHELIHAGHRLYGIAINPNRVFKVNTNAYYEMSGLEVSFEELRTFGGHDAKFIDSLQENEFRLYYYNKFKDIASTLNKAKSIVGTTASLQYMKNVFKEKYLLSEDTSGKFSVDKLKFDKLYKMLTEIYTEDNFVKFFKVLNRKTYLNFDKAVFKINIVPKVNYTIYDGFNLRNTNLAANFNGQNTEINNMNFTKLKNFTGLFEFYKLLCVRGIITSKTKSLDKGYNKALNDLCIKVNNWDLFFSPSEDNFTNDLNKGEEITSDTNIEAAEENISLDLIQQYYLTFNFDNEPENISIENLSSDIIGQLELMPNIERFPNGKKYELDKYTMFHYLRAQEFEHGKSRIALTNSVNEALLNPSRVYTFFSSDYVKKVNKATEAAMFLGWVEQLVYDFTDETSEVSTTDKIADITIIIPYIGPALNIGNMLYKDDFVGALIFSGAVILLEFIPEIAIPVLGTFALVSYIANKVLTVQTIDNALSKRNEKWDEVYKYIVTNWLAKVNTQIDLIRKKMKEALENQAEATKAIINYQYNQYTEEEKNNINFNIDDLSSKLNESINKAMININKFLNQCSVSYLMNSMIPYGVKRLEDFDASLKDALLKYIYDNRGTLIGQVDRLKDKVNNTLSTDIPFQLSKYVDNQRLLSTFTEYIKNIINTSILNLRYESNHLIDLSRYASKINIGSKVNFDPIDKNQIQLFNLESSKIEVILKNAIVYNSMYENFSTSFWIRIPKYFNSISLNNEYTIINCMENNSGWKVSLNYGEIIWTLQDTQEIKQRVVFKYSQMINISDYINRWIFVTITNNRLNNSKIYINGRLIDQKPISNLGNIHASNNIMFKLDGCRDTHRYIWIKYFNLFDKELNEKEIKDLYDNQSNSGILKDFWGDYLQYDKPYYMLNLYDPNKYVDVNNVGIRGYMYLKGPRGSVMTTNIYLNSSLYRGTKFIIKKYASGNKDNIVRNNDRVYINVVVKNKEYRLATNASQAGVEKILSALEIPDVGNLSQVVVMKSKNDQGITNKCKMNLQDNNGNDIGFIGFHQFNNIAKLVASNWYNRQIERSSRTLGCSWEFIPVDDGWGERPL
# Chain of Beta-adrenergic receptor kinase 1 (Homo sapiens) (P25098 whole entry, looked up): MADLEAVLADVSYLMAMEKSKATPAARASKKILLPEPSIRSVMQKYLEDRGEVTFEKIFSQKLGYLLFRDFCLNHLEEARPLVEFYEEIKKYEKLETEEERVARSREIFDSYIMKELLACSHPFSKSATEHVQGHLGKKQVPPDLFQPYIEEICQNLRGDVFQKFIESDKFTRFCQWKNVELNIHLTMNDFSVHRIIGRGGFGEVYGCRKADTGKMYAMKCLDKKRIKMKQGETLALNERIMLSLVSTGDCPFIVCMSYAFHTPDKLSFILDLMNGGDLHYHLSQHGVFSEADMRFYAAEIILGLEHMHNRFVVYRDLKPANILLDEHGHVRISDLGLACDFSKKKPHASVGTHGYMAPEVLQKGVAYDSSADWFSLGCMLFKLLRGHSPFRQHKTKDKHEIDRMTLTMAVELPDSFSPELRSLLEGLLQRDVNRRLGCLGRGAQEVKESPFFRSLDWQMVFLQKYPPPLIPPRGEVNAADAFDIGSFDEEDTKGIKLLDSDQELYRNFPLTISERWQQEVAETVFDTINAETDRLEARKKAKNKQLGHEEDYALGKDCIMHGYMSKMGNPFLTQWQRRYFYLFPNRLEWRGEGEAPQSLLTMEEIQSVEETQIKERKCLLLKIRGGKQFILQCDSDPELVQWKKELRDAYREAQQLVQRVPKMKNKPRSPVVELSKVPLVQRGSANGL
# Chain of Beta-2 adrenergic receptor (Homo sapiens) (P07550 whole entry, looked up): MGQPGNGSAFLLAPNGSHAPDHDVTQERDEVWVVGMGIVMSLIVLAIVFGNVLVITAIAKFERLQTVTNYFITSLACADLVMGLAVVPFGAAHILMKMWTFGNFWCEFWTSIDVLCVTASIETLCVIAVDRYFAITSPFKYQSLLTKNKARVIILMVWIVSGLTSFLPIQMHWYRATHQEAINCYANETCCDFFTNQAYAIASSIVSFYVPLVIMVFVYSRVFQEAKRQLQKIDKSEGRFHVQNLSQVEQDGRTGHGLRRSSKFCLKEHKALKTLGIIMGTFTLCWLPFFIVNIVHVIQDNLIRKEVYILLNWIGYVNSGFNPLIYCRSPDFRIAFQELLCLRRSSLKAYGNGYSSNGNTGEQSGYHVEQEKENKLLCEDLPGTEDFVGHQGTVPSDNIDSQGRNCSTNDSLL
# Chain of ATP-binding cassette sub-family B member 6 (Homo sapiens) (Q9NP58 whole entry, looked up): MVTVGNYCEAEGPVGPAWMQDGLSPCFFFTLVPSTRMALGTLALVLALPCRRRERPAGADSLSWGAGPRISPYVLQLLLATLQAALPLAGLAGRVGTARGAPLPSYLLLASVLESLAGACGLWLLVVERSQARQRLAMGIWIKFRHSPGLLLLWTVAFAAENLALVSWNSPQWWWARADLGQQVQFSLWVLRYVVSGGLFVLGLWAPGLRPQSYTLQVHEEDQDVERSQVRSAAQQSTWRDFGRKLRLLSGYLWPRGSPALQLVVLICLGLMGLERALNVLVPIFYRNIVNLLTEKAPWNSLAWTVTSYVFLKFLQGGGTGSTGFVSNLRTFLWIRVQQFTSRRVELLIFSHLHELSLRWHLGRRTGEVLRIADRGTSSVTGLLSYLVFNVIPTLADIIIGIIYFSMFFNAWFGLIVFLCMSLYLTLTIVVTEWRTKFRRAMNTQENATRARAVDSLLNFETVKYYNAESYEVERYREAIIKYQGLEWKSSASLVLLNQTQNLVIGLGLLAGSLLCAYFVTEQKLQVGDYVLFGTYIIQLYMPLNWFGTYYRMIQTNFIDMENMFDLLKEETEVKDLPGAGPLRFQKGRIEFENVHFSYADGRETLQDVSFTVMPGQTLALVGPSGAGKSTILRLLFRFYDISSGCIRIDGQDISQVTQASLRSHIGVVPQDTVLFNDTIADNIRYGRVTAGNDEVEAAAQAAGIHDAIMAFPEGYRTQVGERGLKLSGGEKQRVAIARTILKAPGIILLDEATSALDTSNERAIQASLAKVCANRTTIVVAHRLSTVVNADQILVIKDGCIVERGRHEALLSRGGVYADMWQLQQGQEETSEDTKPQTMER
Structure (SMILES),percent of DMSO control GFP [1],GFP response vs DMSO [2],percent response of DMSO control [3],GFP response vs DMSO [4],"GFP response, % of DMSO [5]",double positive events [6],vesicle binding response [6],inhibition [7],superoxide response (% of plate) [8],aptamer binding inhibition [9],response [10],inhibition [11],response [12],binding (% of control) [13],inhibition [14],inhibition [15],inhibition [16],efflux inhibition (fraction of control) [17],inhibition [18],differentiation response [19]
CCn1ccnc1CN1CCCC(C(=O)c2cc(F)ccc2OC)C1 (stereo not given),100% (inactive),93% (inactive),96.7% (inactive),99.9% (inactive),102% (inactive),61.5%,125% (inactive),-3.16% (inactive),96.9% (inactive),2% (inactive),-6.87% (inactive),18.6% (inactive),1.54% (inactive),98.4% (inactive),0.8% (inactive),-1.2% (inactive),-1.6% (inactive),-0.21 (inactive),3% (inactive),-8.8% (inactive)
OC1CCCCC1N1CCC(c2ccccc2)CC1 (stereo not given),92.8% (inactive),133% (inactive),91.3% (inactive),70.4% (inactive),89.4% (inactive),62.4%,171% (inactive),5.49% (inactive),110% (inactive),3% (inactive),-8.3% (inactive),-5.17% (inactive),2.23% (inactive),127% (inactive),8.9% (inactive),-1% (inactive),6.3% (inactive),0.52 (active),15% (inactive),-1.64% (inactive)
CC1CCC[C@H](O)CCCCCc2cc(O)cc(O)c2C(=O)O1 (stereo not given in full),102% (inactive),99.7% (inactive),106% (inactive),114% (inactive),109% (inactive),62.7%,174% (inactive),19% (inactive),111% (inactive),-3% (inactive),-2.64% (inactive),-18.8% (inactive),6.16% (inactive),106% (inactive),-0.6% (inactive),0.6% (inactive),-2.4% (inactive),0.69 (active),-7% (inactive),-4.57% (inactive)
CC(=O)c1ccc(-c2ccccc2)cc1,97% (inactive),120% (inactive),110% (inactive),84.7% (inactive),103% (inactive),63.6%,339% (inactive),-15.8% (inactive),96.8% (inactive),-3% (inactive),9.21% (inactive),-0.36% (inactive),1% (inactive),108% (inactive),-2.6% (inactive),-1.2% (inactive),-1.9% (inactive),-0.06 (inactive),14% (inactive),4.91% (inactive)
CC12CN3CC(C)(CN(C1)C3c1cccs1)C2O (stereo not given),105% (inactive),98.3% (inactive),109% (inactive),83.5% (inactive),104% (inactive),67%,976% (inactive),4.73% (inactive),106% (inactive),2% (inactive),-7.61% (inactive),1.53% (inactive),1.19% (inactive),98% (inactive),-2.4% (inactive),-1.2% (inactive),7.5% (inactive),-0.07 (inactive),0% (inactive),0.24% (inactive)
C[C@H]1CCCC(=O)CCC/C=C/c2cc(O)cc(O)c2C(=O)O1,102% (inactive),104% (inactive),96% (inactive),96.5% (inactive),98.3% (inactive),57.4%,138% (inactive),-0.31% (inactive),102% (inactive),3% (inactive),2.24% (inactive),-2.22% (inactive),0.54% (inactive),99% (inactive),5.6% (inactive),0.5% (inactive),0.4% (inactive),-0.09 (inactive),3% (inactive),-5.68% (inactive)
Cn1c(O)c(C=NCCc2c[nH]c3ccccc23)c(=O)n(C)c1=O,100% (inactive),111% (inactive),97.7% (inactive),120% (inactive),110% (inactive),76.2%,17400% (inactive),5.03% (inactive),106% (inactive),5% (inactive),-8.95% (inactive),-3.21% (inactive),3.13% (inactive),96.8% (inactive),-1.3% (inactive),1.4% (inactive),-1.6% (inactive),-0.06 (inactive),6% (inactive),-23.2% (inactive)
CN1CCN(C(=O)OC2c3nccnc3C(=O)N2c2ccc(Cl)cn2)CC1 (stereo not given),99.9% (inactive),112% (inactive),92.9% (inactive),117% (inactive),106% (inactive),58.9%,6590% (inactive),9.13% (inactive),111% (inactive),2% (inactive),-5.78% (inactive),0.51% (inactive),-1.22% (inactive),100% (inactive),4.3% (inactive),-0.8% (inactive),1.7% (inactive),-0.03 (inactive),5% (inactive),-13.6% (inactive)
CCn1c(O)c(C(=O)CC2NCCc3ccccc32)c(=O)n(CC)c1=S (stereo not given),95.2% (inactive),118% (inactive),97.7% (inactive),132% (inactive),101% (inactive),55.8%,186% (inactive),-7.25% (inactive),113% (inactive),1% (inactive),20.4% (inactive),5.21% (inactive),1.26% (inactive),102% (inactive),2.4% (inactive),1.1% (inactive),-11.5% (inactive),-0.03 (inactive),-11% (inactive),-15.2% (inactive)
